Test results published in ChEMBL document CHEMBL2218924, “A broad activity screen in support of a chemogenomic map for kinase signalling research and drug discovery” (Biochem J, 2013).

Columns and labels:
[1] = biological target: T1, Serine/threonine-protein kinase TBK1 (Homo sapiens) (UniProt Q9UHD2); conditions: at 10 µM
T1 sequence (whole entry): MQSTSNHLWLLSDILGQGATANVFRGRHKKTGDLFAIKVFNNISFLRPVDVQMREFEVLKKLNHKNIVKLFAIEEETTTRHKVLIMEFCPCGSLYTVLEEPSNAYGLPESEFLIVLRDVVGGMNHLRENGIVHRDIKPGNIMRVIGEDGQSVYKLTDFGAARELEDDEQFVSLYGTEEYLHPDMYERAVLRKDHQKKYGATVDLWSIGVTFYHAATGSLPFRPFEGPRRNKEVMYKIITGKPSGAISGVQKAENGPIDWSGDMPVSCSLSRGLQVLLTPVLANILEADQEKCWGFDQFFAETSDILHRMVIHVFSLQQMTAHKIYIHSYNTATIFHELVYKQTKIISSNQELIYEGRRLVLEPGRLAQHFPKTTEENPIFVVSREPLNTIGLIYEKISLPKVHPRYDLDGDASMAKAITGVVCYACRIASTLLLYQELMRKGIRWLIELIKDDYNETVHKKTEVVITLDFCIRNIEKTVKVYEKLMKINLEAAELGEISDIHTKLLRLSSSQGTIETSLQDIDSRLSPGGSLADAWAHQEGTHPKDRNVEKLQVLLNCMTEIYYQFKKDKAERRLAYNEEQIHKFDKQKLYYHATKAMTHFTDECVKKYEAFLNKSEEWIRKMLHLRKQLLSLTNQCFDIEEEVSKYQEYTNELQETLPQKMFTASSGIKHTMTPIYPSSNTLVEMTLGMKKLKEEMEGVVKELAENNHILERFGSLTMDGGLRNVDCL

[2] = biological target: T2, TGF-beta receptor type-1 (Homo sapiens) (UniProt P36897); conditions: at 1 µM
T2 sequence (whole entry): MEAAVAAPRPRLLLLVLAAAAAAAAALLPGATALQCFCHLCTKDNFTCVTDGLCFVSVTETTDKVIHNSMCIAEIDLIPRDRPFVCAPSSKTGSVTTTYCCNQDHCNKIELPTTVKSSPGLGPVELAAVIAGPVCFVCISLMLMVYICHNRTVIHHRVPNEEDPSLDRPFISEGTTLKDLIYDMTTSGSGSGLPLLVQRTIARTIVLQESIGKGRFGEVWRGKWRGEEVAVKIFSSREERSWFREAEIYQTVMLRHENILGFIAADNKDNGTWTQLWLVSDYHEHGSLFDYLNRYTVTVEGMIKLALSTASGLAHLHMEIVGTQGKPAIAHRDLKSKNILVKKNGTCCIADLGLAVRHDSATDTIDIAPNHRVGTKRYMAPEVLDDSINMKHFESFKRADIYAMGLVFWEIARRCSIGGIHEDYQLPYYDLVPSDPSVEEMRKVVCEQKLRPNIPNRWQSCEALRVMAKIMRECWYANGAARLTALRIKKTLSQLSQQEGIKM

[3] = biological target: T2, TGF-beta receptor type-1 (Homo sapiens); conditions: at 10 µM
[4] = biological target: Insulin-like growth factor 1 receptor (Homo sapiens) (UniProt P08069); conditions: at 1 µM
Insulin-like growth factor 1 receptor (Homo sapiens), sequence (P08069 31-736 limits assumed): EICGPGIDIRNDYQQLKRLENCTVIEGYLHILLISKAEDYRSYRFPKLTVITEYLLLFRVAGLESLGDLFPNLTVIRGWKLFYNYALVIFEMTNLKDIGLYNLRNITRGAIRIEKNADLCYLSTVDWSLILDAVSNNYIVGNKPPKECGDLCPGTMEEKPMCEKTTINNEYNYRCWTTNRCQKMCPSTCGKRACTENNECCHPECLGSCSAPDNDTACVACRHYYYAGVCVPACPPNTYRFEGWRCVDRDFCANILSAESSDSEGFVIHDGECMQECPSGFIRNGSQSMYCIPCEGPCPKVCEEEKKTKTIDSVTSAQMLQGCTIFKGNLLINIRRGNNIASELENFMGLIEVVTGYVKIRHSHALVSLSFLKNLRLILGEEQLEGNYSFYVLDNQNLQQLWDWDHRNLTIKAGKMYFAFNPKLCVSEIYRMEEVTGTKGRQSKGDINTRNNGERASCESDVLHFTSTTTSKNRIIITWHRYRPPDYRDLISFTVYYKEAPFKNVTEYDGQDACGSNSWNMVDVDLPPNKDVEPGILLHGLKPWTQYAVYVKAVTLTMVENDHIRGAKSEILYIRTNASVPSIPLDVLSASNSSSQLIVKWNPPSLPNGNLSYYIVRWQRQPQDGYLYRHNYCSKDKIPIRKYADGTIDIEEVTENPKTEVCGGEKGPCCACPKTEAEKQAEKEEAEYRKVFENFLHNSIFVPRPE
Insulin-like growth factor 1 receptor (Homo sapiens), sequence (P08069 741-1367 limits assumed): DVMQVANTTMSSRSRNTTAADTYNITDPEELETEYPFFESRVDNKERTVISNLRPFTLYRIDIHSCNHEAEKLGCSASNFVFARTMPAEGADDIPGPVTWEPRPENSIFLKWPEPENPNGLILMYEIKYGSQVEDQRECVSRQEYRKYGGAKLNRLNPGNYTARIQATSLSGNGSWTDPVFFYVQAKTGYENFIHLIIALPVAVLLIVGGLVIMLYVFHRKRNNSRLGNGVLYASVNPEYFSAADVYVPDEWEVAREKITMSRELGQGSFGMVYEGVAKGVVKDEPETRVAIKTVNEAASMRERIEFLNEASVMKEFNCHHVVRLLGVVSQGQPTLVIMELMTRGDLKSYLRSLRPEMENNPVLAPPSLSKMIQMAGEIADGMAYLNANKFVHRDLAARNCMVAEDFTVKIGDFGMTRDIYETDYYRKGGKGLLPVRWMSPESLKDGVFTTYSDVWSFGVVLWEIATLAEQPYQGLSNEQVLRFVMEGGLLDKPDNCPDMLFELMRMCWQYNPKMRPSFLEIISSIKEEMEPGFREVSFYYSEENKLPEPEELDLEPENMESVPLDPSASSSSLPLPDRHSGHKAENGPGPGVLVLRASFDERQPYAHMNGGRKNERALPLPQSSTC

[5] = biological target: Insulin-like growth factor 1 receptor (Homo sapiens) (UniProt P08069); conditions: at 10 µM
[6] = biological target: T3, Inhibitor of nuclear factor kappa-B kinase subunit beta (Homo sapiens) (UniProt O14920); conditions: at 1 µM
T3 sequence (whole entry): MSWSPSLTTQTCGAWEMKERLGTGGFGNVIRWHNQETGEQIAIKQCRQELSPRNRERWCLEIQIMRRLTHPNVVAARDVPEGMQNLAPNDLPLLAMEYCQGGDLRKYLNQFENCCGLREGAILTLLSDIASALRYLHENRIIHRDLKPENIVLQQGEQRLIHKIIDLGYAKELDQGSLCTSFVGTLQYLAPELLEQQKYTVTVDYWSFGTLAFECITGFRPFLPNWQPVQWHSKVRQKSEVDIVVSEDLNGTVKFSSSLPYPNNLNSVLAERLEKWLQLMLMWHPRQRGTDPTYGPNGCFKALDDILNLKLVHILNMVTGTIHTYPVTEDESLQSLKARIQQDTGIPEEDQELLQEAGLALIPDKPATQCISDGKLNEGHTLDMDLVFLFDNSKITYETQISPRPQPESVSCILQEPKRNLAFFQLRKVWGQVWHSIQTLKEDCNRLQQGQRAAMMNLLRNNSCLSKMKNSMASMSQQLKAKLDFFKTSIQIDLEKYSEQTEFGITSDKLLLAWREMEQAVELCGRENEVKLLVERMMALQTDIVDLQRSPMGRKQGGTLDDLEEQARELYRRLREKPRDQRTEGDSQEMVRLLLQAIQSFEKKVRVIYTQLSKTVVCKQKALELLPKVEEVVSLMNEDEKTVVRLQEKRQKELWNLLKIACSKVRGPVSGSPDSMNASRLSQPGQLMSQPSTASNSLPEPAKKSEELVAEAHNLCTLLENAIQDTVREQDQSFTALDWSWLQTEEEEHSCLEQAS

[7] = biological target: T3, Inhibitor of nuclear factor kappa-B kinase subunit beta (Homo sapiens); conditions: at 10 µM
[8] = biological target: Insulin receptor (Homo sapiens) (UniProt P06213); conditions: at 1 µM
Insulin receptor (Homo sapiens), sequence (P06213 28-758 limits assumed): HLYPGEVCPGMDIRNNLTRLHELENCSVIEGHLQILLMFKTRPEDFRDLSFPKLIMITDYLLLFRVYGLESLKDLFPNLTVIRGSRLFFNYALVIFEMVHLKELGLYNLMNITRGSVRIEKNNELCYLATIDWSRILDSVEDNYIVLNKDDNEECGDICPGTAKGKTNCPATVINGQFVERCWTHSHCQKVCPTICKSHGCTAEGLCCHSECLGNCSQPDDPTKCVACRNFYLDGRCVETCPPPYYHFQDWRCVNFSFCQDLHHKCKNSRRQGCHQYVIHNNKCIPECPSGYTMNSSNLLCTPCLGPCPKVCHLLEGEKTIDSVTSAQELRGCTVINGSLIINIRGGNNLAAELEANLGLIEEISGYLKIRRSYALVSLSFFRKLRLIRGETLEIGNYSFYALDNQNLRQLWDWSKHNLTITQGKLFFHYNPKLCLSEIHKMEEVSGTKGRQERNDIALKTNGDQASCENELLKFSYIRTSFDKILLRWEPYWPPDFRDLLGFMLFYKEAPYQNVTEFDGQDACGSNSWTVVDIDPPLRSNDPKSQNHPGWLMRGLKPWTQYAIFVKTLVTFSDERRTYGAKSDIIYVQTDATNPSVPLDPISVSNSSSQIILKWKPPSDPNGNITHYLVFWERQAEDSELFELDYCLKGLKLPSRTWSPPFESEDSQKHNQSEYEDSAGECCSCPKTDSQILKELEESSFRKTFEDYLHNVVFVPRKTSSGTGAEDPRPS
Insulin receptor (Homo sapiens), sequence (P06213 763-1382 limits assumed): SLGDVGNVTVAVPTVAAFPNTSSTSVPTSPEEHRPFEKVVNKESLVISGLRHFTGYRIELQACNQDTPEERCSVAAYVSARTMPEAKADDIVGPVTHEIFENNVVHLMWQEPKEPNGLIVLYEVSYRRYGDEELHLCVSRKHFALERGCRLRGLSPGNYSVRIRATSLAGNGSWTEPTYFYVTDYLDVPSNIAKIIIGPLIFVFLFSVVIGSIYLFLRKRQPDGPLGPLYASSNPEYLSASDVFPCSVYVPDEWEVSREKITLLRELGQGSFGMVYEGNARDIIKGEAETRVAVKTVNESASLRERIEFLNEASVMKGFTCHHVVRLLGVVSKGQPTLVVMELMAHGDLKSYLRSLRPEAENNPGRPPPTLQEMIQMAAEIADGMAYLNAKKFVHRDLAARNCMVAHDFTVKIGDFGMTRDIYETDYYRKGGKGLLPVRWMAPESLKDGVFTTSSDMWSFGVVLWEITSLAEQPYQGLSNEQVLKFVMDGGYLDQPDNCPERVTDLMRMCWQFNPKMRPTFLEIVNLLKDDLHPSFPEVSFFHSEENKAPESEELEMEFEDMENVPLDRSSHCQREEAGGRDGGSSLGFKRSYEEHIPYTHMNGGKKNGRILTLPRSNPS

[9] = biological target: Insulin receptor (Homo sapiens) (UniProt P06213); conditions: at 10 µM
[10] = biological target: Insulin receptor (Homo sapiens) (UniProt P06213); conditions: at 1 µM; remark: listed apart in the source
[11] = biological target: Insulin receptor (Homo sapiens) (UniProt P06213); conditions: at 10 µM; remark: listed apart in the source
[12] = biological target: Interleukin-1 receptor-associated kinase 1 (Homo sapiens) (UniProt P51617); conditions: at 1 µM
Interleukin-1 receptor-associated kinase 1 (Homo sapiens), sequence (P51617 whole entry, looked up): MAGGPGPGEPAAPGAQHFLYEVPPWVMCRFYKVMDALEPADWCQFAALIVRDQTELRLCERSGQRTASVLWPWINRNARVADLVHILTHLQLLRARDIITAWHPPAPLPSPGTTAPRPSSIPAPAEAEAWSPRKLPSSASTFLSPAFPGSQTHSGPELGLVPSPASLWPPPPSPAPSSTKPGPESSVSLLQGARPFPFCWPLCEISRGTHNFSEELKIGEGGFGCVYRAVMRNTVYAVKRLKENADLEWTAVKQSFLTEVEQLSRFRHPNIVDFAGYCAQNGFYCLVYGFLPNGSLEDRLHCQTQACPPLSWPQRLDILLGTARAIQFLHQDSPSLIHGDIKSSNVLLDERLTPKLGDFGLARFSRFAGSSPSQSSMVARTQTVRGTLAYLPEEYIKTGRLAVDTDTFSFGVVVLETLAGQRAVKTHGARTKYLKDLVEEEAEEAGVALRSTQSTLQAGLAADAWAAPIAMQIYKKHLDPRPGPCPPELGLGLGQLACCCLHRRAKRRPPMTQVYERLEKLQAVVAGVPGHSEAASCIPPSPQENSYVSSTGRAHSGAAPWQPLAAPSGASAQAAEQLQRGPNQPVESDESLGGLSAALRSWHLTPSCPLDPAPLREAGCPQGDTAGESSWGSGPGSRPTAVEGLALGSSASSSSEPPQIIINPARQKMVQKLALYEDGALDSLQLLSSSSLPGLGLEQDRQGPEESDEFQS

[13] = biological target: T4, Interleukin-1 receptor-associated kinase 4 (Homo sapiens) (UniProt Q9NWZ3); conditions: at 1 µM
T4 sequence (whole entry): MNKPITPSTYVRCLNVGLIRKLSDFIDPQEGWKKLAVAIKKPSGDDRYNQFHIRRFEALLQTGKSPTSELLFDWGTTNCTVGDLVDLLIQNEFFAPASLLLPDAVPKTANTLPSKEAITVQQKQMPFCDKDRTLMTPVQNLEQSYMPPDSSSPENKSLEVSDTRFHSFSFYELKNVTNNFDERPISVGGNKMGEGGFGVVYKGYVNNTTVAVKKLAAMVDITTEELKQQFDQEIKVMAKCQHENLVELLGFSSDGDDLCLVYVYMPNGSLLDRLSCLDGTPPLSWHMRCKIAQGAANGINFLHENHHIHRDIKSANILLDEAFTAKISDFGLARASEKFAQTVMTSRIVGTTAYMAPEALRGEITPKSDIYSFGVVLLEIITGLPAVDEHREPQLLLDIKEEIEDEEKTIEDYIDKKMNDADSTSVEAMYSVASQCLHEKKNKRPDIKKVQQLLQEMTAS

[14] = biological target: T4, Interleukin-1 receptor-associated kinase 4 (Homo sapiens); conditions: at 10 µM
[15] = biological target: T5, Inhibitor of nuclear factor kappa-B kinase subunit alpha (Homo sapiens) (UniProt O15111); conditions: at 1 µM
T5 sequence (whole entry): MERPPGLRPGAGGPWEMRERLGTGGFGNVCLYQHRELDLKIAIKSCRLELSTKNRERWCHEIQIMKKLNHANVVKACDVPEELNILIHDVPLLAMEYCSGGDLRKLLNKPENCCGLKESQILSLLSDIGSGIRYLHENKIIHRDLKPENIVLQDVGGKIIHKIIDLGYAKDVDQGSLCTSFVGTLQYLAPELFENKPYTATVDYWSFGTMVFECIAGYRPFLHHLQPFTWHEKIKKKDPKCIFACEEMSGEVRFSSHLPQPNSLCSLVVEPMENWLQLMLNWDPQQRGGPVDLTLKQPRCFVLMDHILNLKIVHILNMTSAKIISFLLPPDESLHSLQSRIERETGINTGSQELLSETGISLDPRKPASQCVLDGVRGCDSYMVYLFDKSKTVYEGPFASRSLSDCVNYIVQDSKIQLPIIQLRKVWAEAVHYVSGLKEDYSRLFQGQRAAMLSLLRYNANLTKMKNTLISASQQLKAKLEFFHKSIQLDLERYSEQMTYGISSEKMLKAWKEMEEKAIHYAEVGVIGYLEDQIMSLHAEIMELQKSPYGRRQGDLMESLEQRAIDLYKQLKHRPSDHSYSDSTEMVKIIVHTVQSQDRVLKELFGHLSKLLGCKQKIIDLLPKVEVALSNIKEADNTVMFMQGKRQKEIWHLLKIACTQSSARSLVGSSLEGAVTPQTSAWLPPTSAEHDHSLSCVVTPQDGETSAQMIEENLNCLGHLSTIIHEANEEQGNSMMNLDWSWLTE

[16] = biological target: T5, Inhibitor of nuclear factor kappa-B kinase subunit alpha (Homo sapiens); conditions: at 10 µM
[17] = biological target: Interleukin-1 receptor-associated kinase 1 (Homo sapiens) (UniProt P51617); conditions: at 10 µM
[18] = biological target: Insulin receptor-related protein (Homo sapiens) (UniProt P14616); conditions: at 1 µM
Insulin receptor-related protein (Homo sapiens), sequence (P14616 27-742 limits assumed): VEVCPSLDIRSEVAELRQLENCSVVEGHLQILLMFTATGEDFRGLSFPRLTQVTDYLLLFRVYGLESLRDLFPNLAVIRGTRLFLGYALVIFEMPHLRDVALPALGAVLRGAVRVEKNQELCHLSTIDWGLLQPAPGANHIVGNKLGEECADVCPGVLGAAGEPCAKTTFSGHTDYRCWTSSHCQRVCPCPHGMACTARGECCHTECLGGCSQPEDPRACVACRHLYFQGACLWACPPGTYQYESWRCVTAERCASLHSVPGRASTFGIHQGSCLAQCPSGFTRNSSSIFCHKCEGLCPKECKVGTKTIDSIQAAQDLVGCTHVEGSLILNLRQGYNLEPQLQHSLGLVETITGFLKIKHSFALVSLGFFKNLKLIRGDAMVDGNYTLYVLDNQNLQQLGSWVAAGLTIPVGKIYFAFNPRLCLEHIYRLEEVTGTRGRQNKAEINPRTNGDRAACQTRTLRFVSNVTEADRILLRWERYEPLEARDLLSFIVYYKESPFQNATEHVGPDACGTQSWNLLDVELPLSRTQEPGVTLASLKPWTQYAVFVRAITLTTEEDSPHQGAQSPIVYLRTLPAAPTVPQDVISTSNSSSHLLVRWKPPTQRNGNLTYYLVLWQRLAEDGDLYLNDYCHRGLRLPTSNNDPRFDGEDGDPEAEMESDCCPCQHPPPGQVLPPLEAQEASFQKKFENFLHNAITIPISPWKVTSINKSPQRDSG
Insulin receptor-related protein (Homo sapiens), sequence (P14616 747-1297 limits assumed): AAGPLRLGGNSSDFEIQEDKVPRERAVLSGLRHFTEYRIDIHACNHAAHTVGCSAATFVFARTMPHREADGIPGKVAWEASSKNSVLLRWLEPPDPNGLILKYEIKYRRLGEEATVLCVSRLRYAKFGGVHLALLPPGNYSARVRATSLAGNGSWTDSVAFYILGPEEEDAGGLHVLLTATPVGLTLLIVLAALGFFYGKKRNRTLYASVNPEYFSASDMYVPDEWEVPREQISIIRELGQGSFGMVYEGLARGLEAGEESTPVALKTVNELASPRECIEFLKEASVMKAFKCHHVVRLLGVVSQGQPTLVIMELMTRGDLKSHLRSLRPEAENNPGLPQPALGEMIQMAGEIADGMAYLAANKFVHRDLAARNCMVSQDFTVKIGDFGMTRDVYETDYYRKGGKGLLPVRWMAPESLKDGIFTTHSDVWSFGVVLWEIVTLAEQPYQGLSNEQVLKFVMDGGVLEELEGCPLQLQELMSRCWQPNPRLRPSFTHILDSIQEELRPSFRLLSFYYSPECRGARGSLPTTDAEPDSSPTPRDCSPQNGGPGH

[19] = biological target: Insulin receptor-related protein (Homo sapiens) (UniProt P14616); conditions: at 10 µM
[20] = biological target: T6, Tyrosine-protein kinase ITK/TSK (Homo sapiens) (UniProt Q08881); conditions: at 1 µM
T6 sequence (whole entry): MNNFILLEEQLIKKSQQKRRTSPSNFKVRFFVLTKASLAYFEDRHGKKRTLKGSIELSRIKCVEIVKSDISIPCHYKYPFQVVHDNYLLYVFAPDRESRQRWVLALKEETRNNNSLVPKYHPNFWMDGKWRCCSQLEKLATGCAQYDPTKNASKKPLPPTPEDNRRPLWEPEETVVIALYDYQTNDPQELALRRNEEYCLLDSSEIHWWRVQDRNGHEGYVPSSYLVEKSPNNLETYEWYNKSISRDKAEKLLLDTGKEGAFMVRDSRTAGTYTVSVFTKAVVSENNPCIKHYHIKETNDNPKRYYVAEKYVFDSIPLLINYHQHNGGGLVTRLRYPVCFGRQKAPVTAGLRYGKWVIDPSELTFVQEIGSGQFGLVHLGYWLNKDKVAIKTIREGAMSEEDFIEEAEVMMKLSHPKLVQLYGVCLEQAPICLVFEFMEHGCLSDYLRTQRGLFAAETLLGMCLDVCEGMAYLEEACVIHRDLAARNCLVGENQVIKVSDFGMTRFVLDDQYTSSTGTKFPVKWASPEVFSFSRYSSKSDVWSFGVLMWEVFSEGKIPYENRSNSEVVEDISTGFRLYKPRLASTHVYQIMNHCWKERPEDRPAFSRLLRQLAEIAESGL

SMILES | residual activity [1] | residual activity [2] | residual activity [3] | residual activity [4] | residual activity [5] | residual activity [6] | residual activity [7] | residual activity [8] | residual activity [9] | residual activity [10] | residual activity [11] | residual activity [12] | residual activity [13] | residual activity [14] | residual activity [15] | residual activity [16] | residual activity [17] | residual activity [18] | residual activity [19] | residual activity [20]
O=C1C(Cl)=C(N2C(=O)CCC2=O)C(=O)c2ccccc21 | 60% | 100% | 90% | 90% | 101% | 116% | 92% | 100% | 87% | 89% | 93% | 85% | 75% | 83% |  |  |  |  |  | 
Nc1n[nH]c2nc3ccccc3nc12 | 63% | 91% | 82% |  |  | 122% | 90% |  |  |  |  | 98% | 93% | 67% | 93% | 69% | 98% | 122% | 86% | 
CC(C)c1nn(-c2c(Cl)cccc2Cl)c2nc(Cc3ccc(OCCO)cc3)[nH]c(=O)c12 | 63% | 94% | 86% | 105% | 107% | 109% | 100% | 85% |  | 102% | 99% | 103% | 104% | 91% | 99% | 90% | 84% |  |  | 98%
Nc1nc(Nc2ccc(S(N)(=O)=O)cc2)nn1C(=O)c1c(F)cccc1F | 19% | 105% | 62% |  | 63% |  | 69% |  |  |  |  |  | 96% | 37% |  |  | 43% | 112% | 57% | 
CC(C)[C@H](CO)Nc1nc(Nc2cc(N)cc(Cl)c2)c2ncn(C(C)C)c2n1 | 43% | 98% | 91% | 75% | 17% |  | 88% | 90% | 50% | 55% | 6% | 94% | 39% | 7% |  |  | 49% |  |  | 
COc1ccc(Cl)cc1NC(=O)Nc1cc(C)nc2ccccc12 | 69% | 86% | 94% |  |  |  |  |  |  |  |  | 96% |  |  |  |  | 100% |  |  | 
O=C(NC(NC(=S)Nc1ccc(F)c([N+](=O)[O-])c1)C(Cl)(Cl)Cl)C(c1ccccc1)c1ccccc1 (centres undefined) | 74% | 98% | 87% | 85% | 85% |  |  |  | 96% | 98% | 93% |  |  |  | 90% | 100% |  | 126% |  | 
